OTUD3 block: human OTUD3 deubiquitinase inhibition. Q5T2D3. purified OTUD3, Ub-rhodamine fluorescence, 2 h. inhibition, % at 25 µM. 0.7% of 47,000 active
Target sequence (Q5T2D3 whole entry, looked up): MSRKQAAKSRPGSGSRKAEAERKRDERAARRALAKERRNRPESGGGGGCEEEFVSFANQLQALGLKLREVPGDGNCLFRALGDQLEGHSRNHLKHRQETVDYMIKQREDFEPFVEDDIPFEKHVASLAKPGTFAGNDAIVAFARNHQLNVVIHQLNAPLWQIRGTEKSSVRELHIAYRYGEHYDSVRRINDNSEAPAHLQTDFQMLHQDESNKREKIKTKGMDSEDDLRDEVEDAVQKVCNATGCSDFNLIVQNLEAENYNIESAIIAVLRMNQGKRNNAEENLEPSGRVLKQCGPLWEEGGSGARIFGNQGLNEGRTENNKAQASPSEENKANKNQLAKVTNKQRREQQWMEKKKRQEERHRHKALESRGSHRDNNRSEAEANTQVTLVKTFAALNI
UCHL1 block: inhibitors of human UCHL1 deubiquitinase | P09936 | purified UCHL1, Ub-rhodamine cleavage fluorescence | inhibition, % at 20 µM | 0.2% of 47,000 active
The depositor's hits bear a star. The sample as a whole holds a higher share of hits than the screen did. No stated cut-off is given here; in the data, active means inhibition above about 30%; inactive means the rest.

For Cc1noc(C)c1CN1CC[C@H]2O[C@H](C(=O)NCc3ccco3)CC[C@H]21 the results were OTUD3 block 33* and UCHL1 block -5.
Cn1c2ccccc2c(=O)c2c(=O)n(-c3cccc(Cl)c3)c(-c3cccs3)nc21 was read as OTUD3 block -7 and UCHL1 block 29.
Screening CC(C)=CCC/C(C)=C/CC/C(C)=C/COc1c(O)cc(C=O)c(C=O)c1O returned OTUD3 block 84* and UCHL1 block 92*.
Screening Nc1c(-c2nc(-c3ccccc3Cl)no2)nnn1-c1ccc(Cl)cc1 returned OTUD3 block 4 and UCHL1 block 12.
O=C(NCCc1ccc(F)cc1)c1cc2c([nH]c1=O)CCCC2 was read as OTUD3 block -2 and UCHL1 block 0.
Screening CC(=O)N1CCc2cc(S(=O)(=O)NC(Cc3ccccc3)C(=O)NCc3ccc4c(c3)OCO4)ccc21 (configuration not stated) returned OTUD3 block 17 and UCHL1 block 6.
O=C(Nc1nc2c(s1)COCC2)c1cc(-c2ccco2)[nH]n1 was read as OTUD3 block 64* and UCHL1 block -15.
For COc1cccc(NC(=O)Cn2c(=O)n(CCCC(=O)NCc3ccco3)c(=O)c3ccccc32)c1 the results were OTUD3 block 16 and UCHL1 block 1.
Screening Cc1[nH]ncc1C(=O)N1CCCC(c2cccc(-n3ccnc3C)n2)C1 (configuration not stated) returned OTUD3 block 12 and UCHL1 block 1.
For Cc1ccc(Nc2nc(NCc3ccco3)c3ccccc3n2)cc1 the results were OTUD3 block 35* and UCHL1 block 10.
For O=S(=O)(c1ccc(F)cc1)N1CCN(c2nnnn2-c2ccccc2)CC1 the results were OTUD3 block 0 and UCHL1 block -1.
Screening COc1ccc(NS(=O)(=O)c2cc(NC(=O)/C=C/c3ccco3)ccc2N2CCCC2)cc1 returned OTUD3 block 44* and UCHL1 block 18.
For COc1cccc(C(=O)Nc2nc3ccc(S(=O)(=O)N4CCOCC4)cc3s2)c1OC the results were OTUD3 block -3 and UCHL1 block 3.
Screening Cn1cc(NC(=O)Nc2cccc3ccccc23)c2ccccc21 returned OTUD3 block -11 and UCHL1 block 7.
`O=C(NC1(O)C(=O)c2ccccc2C1=O)c1cccc2c1-c1ccccc1C2=O` gave OTUD3 block 23 and UCHL1 block 22.
Screening COc1cc(O)c2c(O)c3c(cc2c1)C[C@@]1(O)CC(=O)C(C(N)=O)=C(O)[C@@]1(O)C3=O returned OTUD3 block 46* and UCHL1 block 70*.
`COC(=O)c1ccccc1NC(=O)Cn1c(=O)n(CCCC(=O)NCc2ccco2)c(=O)c2ccccc21` gave OTUD3 block 68* and UCHL1 block 3.
For Cc1c(C)n(-c2ccccc2)c2ncn(CC(=O)N(C)Cc3ccccc3)c(=O)c12 the results were OTUD3 block 4 and UCHL1 block 0.
For COc1cc(OC)c2c(=O)cc(-c3ccccc3)oc2c1OC the results were OTUD3 block 10 and UCHL1 block 7.
Screening O=C(O)CCCCCN1C(=O)CC(c2ccc(Cl)cc2)CC1=O returned OTUD3 block 8 and UCHL1 block 23.
Screening COc1ccc(CNC(=O)c2ccc(-c3nnc(-c4ccccc4)o3)cc2)cc1OC returned OTUD3 block 13 and UCHL1 block 1.
For C=C(C)[C@@H]1CC[C@]2(C)[C@H](CC[C@@H]3[C@@H](C(C)(O)CCC=C(C)C)CC[C@]32C)[C@@]1(C)CCC(=O)O (some centres not stated) the results were OTUD3 block 88* and UCHL1 block 45*.
For O=C(Nc1ccc(-n2cccc2)cc1)c1cccc([N+](=O)[O-])c1 the results were OTUD3 block 0 and UCHL1 block -4.
Screening O=C(Cn1cccc1-c1nnc(C2CC2)o1)Nc1cccc(F)c1 returned OTUD3 block -3 and UCHL1 block -1.
CC(C)c1ccc(NC(=O)c2cc(-c3cccnc3)n[nH]2)cc1 was read as OTUD3 block -1 and UCHL1 block 2.
COc1cccc2c1OCC(NS(=O)(=O)c1cc(C)ccc1C)C2 (configuration not stated) was read as OTUD3 block 82* and UCHL1 block 1.
Screening Cc1cc(F)ccc1NC(=O)C1CCN(c2cnc(N3CCCCC3)nc2)CC1 returned OTUD3 block 4 and UCHL1 block -1.
Cn1cc(NC(=O)Nc2cccc(C(F)(F)F)c2)c2ccccc2c1=O was read as OTUD3 block 88* and UCHL1 block 27.
